According to PubChem BioAssay AID504773 (Broad Institute, 2011):
Potency and affinity values are given separately. Activity calls are given as the source filed them.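 How the source made its calls: active means polarization signal falls with dose and the fitted half-maximal concentration is at or below ten times the sample's top valid dose; inconclusive means flat curve at 30 to 70% inhibition, or poor fit; inactive means signal rises, flat within 30%, or potency beyond limit.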

The compounds below were run against Golgi-associated PDZ and coiled-coil motif-containing protein (Homo sapiens) (UniProt Q9HD26) (assay: potency against CAL PDZ-peptide interaction – biochemical, fluorescence polarization, Cerulean-tagged CAL PDZ, cherry-picks, dose response (AID 504773)). Settings: CAL PDZ-peptide binding, 1 h; series mostly up to 50 µM.

outcome, inactive:
O=C(NCc1ccccn1)Nc1ccc(F)c(Cl)c1
CN(C)C1(CNC(=O)C2CCC(=O)N(CCc3ccc(Cl)cc3)C2)CCCCC1 (configuration not stated)
COC(=O)CN1C(=O)N/C(=C/c2cc(Cl)c(OC)c(OC)c2)C1=O
Cc1c(C)c2cc3c4c(oc3c(C)c2oc1=O)CCCC4
O=C(NNC(=O)c1ccc(Cl)c(Cl)c1)c1cccnc1
COc1ccc(C(C)=O)cc1COC(=O)CNC(=O)c1ccccc1F
COC(=O)c1ccccc1NC(=O)n1cc(C)cn1
Cn1c(CNC(=O)OC(C)(C)C)n[nH]c1=S
CN(CC1CCCO1)S(=O)(=O)c1ccc(C(=O)Nc2ccc([N+](=O)[O-])cc2)cc1 (configuration not stated)
O=S(=O)(c1cccc2ccccc12)N1CCCCC1
CS(=O)(=O)c1ccc(Cl)c(NC(=O)COC(=O)c2c(Cl)cccc2Cl)c1
CCN(CC)S(=O)(=O)c1cc(C(=O)Oc2ccccc2OC)ccc1OC
CC(CCCC(C)(C)O)NC(=O)c1ccc(OC2CCN(C(=O)C3CC3)CC2)cc1 (configuration not stated)
O=C(NC1CCCN(Cc2ccc(Cl)cc2)C1)c1cccc(N2CCCC2=O)c1 (configuration not stated)
Cc1nc(N)c(CC(Br)CBr)c(Cl)n1 (configuration not stated)
CCN(C(=O)CSc1ncccc1C(=O)O)C1CCCCC1
COC(=O)c1cccc([N+](=O)[O-])c1CS(=O)(=O)c1ccc(C)cc1
COc1ccc(Nc2cccccc2=O)cc1
c1ccc(C2Nc3ccccc3Oc3ccccc32)cc1 (configuration not stated)
Cc1cc(C)nc(CCNC(=O)c2cc(COc3c(C)cccc3C)on2)n1
CSc1ccc(CNCCCSc2ncccn2)cc1
COc1ccc(CN(C)C(C)C(=O)NC2CCCc3ccccc32)cc1 (configuration not stated)
CC1CCC(NS(=O)(=O)c2ccc3c(c2)n(C)c(=O)c(=O)n3C)CC1 (configuration not stated)
Oc1ccc(/C=N\Nc2nncc(-c3ccccc3)n2)cc1
O=C(NCCc1cnc[nH]1)c1cccs1
CO[C@H]1O[C@H](C)[C@@H](O)C[C@H]1NC(=O)OCc1ccccc1
O=C(NCc1cccnc1)c1ccc(Cn2c(=S)[nH]c3ccc(Br)cc3c2=O)cc1
C=CCNC(=O)CC1Nc2c3ccccc3nc(=S)n2C1=O (configuration not stated)
Cc1ccc2nc3c(nc2c1)-c1ccccc1C3=O
C=CCn1c(NC(=O)c2ccco2)nc2ccccc21
CCOC(=O)C1(Cc2cccc(Cl)c2)CCCN(C(=O)c2cccc(C)n2)C1 (configuration not stated)
CCOc1ccccc1CN1CCC(n2nccc2NC(=O)C2CCCC2)CC1
CCOC(=O)c1ccc(N=C2SC(C(=O)NC)CC(=O)N2Cc2ccc(F)cc2)cc1 (configuration not stated)
O=C(CN1CC[n+]2c(-c3cccs3)csc21)c1ccc(-c2ccccc2)cc1
CN(C)/N=C1\CCS(=O)(=O)c2sccc21
CC1=C(C#N)C(=O)NC(=O)/C1=C\c1ccc(-c2cc(C)c(C)cc2[N+](=O)[O-])o1
c1ccc(CNc2nc(NCc3ccccc3)c3ccccc3n2)cc1
